Laboratory results as given in the supplement of paper PMC6555819.

System: RARb homodimer (NR concentration 270 nM)
Test: PBM binding z-score (relative to random genomic background probes); higher = stronger binding; sequences stand for … in GC…GCGATTGACAGCGTAGAATGAAGG
Method in brief: (§1)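 For binding z-scores, the reference was random background probes on custom Agilent 4×180K protein-binding microarrays. These arrays were incubated 1 h with ligand-free nuclear receptor dimers in PBS pH 7.4, 2% milk, 0.02% Triton X-100, 1 mM DTT, 0.2 mg/mL BSA and 0.4 mg/ml salmon testes DNA. Fluorescence was scanned after antibody detection of each partner (one per run) and regression-normalized.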

Sequence | PBM binding z-score
ACTATTAGTTGACACGAGGGCAACCGATAGGTTG | 1.76
TCATTTAGGTAAAAGGTGAAAGTCGGTGTGGTAA | 1.9
ACTAGCAAGCCAAGTTTGGGTCACTCAAACAAAG | 1.51
AAAATGAGGTTATACGTAGATCAGGGAAGAAAGT | 0.619
CATGCAGGGTCAGCTAGGCCAGAGTAGGGACGGC | 3.19
GTACCAAGGTTAATAGGTCGTTGATGAGTAGGCG | 2.14
GCTTGTAGATCAAGGTTAAGGAAGACTAAGCTAA | 0.296
CGAACTAGGTCATTTACAGGACAGTGAATAGTAA | 2.66
CGAACTAGGTCAGAACAGGACAGTGAAGGATGAT | 1.92
TCTCGGAGGACACGAAAGATCAGAGCTCGACATC | 0.303
GGAACGAGTGCATTCGAGTTGATAGCATGGCGAT | -0.91
TTCCCAAGGTGAAAGGTCGTTGATGCACGCCTTG | 3.14
ACTCGGAGGACCAAGGTCAGAGCTACGCCAGTGA | 2.9
TGAATGAGCTTATAAGATCAGGGAACGTTGCAAA | -1.21
TATACAGGGTCAAAGGCCAGAGTACGAATGTCGA | 3.67
TCGTATAGGTAAAGGTGAAAGTCGAACGATATGA | 1.77
TTACCAAGGAGAAAGGTCGTTGATGCACGCCTTG | 1.55
CAGCCTAGGTCAAGGCCAGTATAGGAGGAACGTT | 3.01
TCGAGTAGGTTAGTCGGGGCATTCATCCAACATA | 0.534
ACAGACCGGTGAGTGAAGGTAACTCAGCTGGACG | -0.506

Sequence | PBM binding z-score
CTTAGCAGGCCAATCTGGGTCACTCAAGGCTTGA | 2.2
ATCTCGAGGTAACAAGTTCAGTGAAAGAGAGGAC | 1.83
GCGACTGGTGCAAAGCAGGTTACCATAAGGTTGG | 0.217
TAGCCTAGGTCGGATCGGGCCAGTATACGCTATA | 0.206
GCTTGTAGATCAAGATTAAGAAAGACTAAGCTAA | -1.07
CAAACTAGGTCAGAGAGGTCAAAGTCCGTGCGTA | 5.19
TAGCCTGGGTCATGCGGGCCAGTATAGTGTCGGC | 2.5
CAACCAAGGTGAACAAGGTCGTTGATTACTATTC | 2.25
TATACAGGGTCAAAGGCCACAGTACGAATGTCGA | 3.85
AGTCAAAGTTCAATAGGTAACGTAAGATTCAGCT | 3.98
CAAACAGGGTCAGCTAGGCCAGAGTAGGGACGGC | 3.2
TGTCAAAGTTCAAAGGTAACGTAAGTATCCACAC | 3.82
TAGTCTAGGTCAGATCGGGCCAGTATACGCTATA | 2.21
TCTCGGAGGACACGAAAGGTAAGAGCTCGACATC | 0.782
AGTCAAAGTTCATCTAGGTAAGGTAAGATATGCT | 4.03
CGTCCAAGGTCAAAGGGCAGTGAAGAGATGACGG | 4.39
TAGCCTAGGTCTTTGGGCCAGTATAGTACGCATC | -0.337
TTACCAGGGTGAAAGGTCGTTGATGCACGCCTTG | 2.58
CGTCCAAGGTCAGAGAGGTCAATGAATGCCGAGT | 5.42
TCATATAGGTAATACAGGTGAAAATCGGCATCTA | 0.328

System: RARg:RXRa (NR concentration 270 nM, RXRa partner concentration 90 nM)
Test: as above
Method in brief: as §1

Sequence | PBM binding z-score
ACTATTAGTTGACACGAGGGCAACCGATAGGTTG | 1.56
TCATTTAGGTAAAAGGTGAAAGTCGGTGTGGTAA | 1.81
ACTAGCAAGCCAAGTTTGGGTCACTCAAACAAAG | 0.717
AAAATGAGGTTATACGTAGATCAGGGAAGAAAGT | 1.88
CATGCAGGGTCAGCTAGGCCAGAGTAGGGACGGC | 4.53
GTACCAAGGTTAATAGGTCGTTGATGAGTAGGCG | 3.29
GCTTGTAGATCAAGGTTAAGGAAGACTAAGCTAA | 0.309
CGAACTAGGTCATTTACAGGACAGTGAATAGTAA | 4.82
CGAACTAGGTCAGAACAGGACAGTGAAGGATGAT | 2.45
TCTCGGAGGACACGAAAGATCAGAGCTCGACATC | 0.634
GGAACGAGTGCATTCGAGTTGATAGCATGGCGAT | -0.352
TTCCCAAGGTGAAAGGTCGTTGATGCACGCCTTG | 4.25
ACTCGGAGGACCAAGGTCAGAGCTACGCCAGTGA | 2.35
TGAATGAGCTTATAAGATCAGGGAACGTTGCAAA | -0.305
TATACAGGGTCAAAGGCCAGAGTACGAATGTCGA | 5.46
TCGTATAGGTAAAGGTGAAAGTCGAACGATATGA | 1.52
TTACCAAGGAGAAAGGTCGTTGATGCACGCCTTG | 1.43
CAGCCTAGGTCAAGGCCAGTATAGGAGGAACGTT | 4.16
TCGAGTAGGTTAGTCGGGGCATTCATCCAACATA | -0.0149
ACAGACCGGTGAGTGAAGGTAACTCAGCTGGACG | -0.114

Sequence | PBM binding z-score
CTTAGCAGGCCAATCTGGGTCACTCAAGGCTTGA | 0.952
ATCTCGAGGTAACAAGTTCAGTGAAAGAGAGGAC | 2.13
GCGACTGGTGCAAAGCAGGTTACCATAAGGTTGG | -0.209
TAGCCTAGGTCGGATCGGGCCAGTATACGCTATA | 0.17
GCTTGTAGATCAAGATTAAGAAAGACTAAGCTAA | -0.362
CAAACTAGGTCAGAGAGGTCAAAGTCCGTGCGTA | 6.39
TAGCCTGGGTCATGCGGGCCAGTATAGTGTCGGC | 3.64
CAACCAAGGTGAACAAGGTCGTTGATTACTATTC | 1.9
TATACAGGGTCAAAGGCCACAGTACGAATGTCGA | 6.13
AGTCAAAGTTCAATAGGTAACGTAAGATTCAGCT | 5.19
CAAACAGGGTCAGCTAGGCCAGAGTAGGGACGGC | 4.72
TGTCAAAGTTCAAAGGTAACGTAAGTATCCACAC | 6.28
TAGTCTAGGTCAGATCGGGCCAGTATACGCTATA | 2.72
TCTCGGAGGACACGAAAGGTAAGAGCTCGACATC | 0.65
AGTCAAAGTTCATCTAGGTAAGGTAAGATATGCT | 5.32
CGTCCAAGGTCAAAGGGCAGTGAAGAGATGACGG | 6.57
TAGCCTAGGTCTTTGGGCCAGTATAGTACGCATC | -0.253
TTACCAGGGTGAAAGGTCGTTGATGCACGCCTTG | 3.82
CGTCCAAGGTCAGAGAGGTCAATGAATGCCGAGT | 7
TCATATAGGTAATACAGGTGAAAATCGGCATCTA | 0.729
